PubChem BioAssay AID504832 (National Center for Advancing Translational Sciences (NCATS), 2011)
Among all 310,000 compounds or so, about 18,000 (5.8%) were called active. Another 22% or so got no clear call; they are omitted. Calls follow the shape of the dose curve; as a rule, active = well fitted inhibition curve with a large enough effect; inconclusive = small, poorly fitted or top-dose-only effect, or another doubt; inactive = no such curve, though single readings can be large or run the other way. Only a selection was taken, and actives are over-represented in it overall.

test: Primary qHTS for delayed death inhibitors of the malarial parasite plastid, 48 hour incubation; settings: P. falciparum luciferase growth in erythrocytes; series mostly up to 28.7 µM; activity change, negative = inhibition: at the top concentration
Method in brief: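 Read-out is firefly luciferase luminescence from an integrated reporter in P. falciparum, so falling signal marks reduced parasite growth. Infected erythrocytes were at 2% hematocrit and 0.1% parasitemia (final) in Albumax-supplemented RPMI 1640.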
% is scaled to controls: 0 for no effect and ±100 for the full control effect; potency is read from the fitted curve at half-maximal effect.

Structure (SMILES)	activity change, negative = inhibition	Potency
COc1ccc(N(Cc2cc3cc(OC)ccc3[nH]c2=O)S(C)(=O)=O)cc1	18.3% (inactive)	–
Cc1ccc(S(=O)(=O)N2CCN(C(=O)c3ccc(-n4cncn4)c([N+](=O)[O-])c3)CC2)cc1	-25.4% (inactive)	–
C[C@H](NC(=O)[C@@H]1Cc2ccccc2CN1C(=O)OC(C)(C)C)C(=O)NC1CCCC1	-22.4% (inactive)	–
COCCN(C(=O)CC1CCCCC1)c1c(N)n(CC(C)C)c(=O)[nH]c1=O	-16.3% (inactive)	–
Cc1ccccc1Nc1c(-c2ccccc2)nc2ncccn12	-20.4% (inactive)	–
Cc1cccc(N=C2SC(C)CN2C(=O)CN2C(=O)NC3(CCCC3)C2=O)c1 (stereo not drawn)	-26.9% (inactive)	–
CCCCOC(=O)Nc1nnc(CC(=O)NCc2ccccc2)s1	1.81% (inactive)	–
O=C(N/N=C/c1sc(N2CCCCC2)nc1-c1cccs1)c1cccnc1	–	3.29 µM (active)
COc1cccc(CNS(=O)(=O)c2ccc3c(c2)CC(C)N3C(=O)C2CCC2)c1 (stereo not drawn)	-10.2% (inactive)	–
CC(C)C[C@H](NC(=O)[C@@H]1O[C@H]1C(=O)O)C(=O)NCCCCN=C(N)N	–	11.7 µM (active)
COc1ccc(-c2cc3ncccc3cn2)cc1	–	inactive
C=C1c2c(Cl)ccc(O)c2C(O)=C2C(=O)[C@]3(O)C(O)=C(C(N)=O)C(=O)[C@@H](N(C)C)[C@@H]3[C@@H](O)C12 (stereo partly drawn)	–	2.33 µM (active)
CC(=O)c1ccc(NC(=O)c2cc(-c3cccs3)on2)cc1	65.8% (inactive)	–
COc1ccc(S(=O)(=O)N2CCC(C(=O)NCCC(=O)NCc3cccc(OC)c3)CC2)cc1	-3.83% (inactive)	–
CC(C)=CCCC1(C)C=Cc2c(ccc3c2[nH]c2cc(O)c(C)cc23)O1 (stereo not drawn)	–	9.28 µM (active)
CC1C(=O)Nc2ccccc2N1C(=O)c1ccc(F)cc1F (stereo not drawn)	-6.46% (inactive)	–
CCOc1ccc(C(CC(=O)O)NC(=O)Cc2ccccc2)cc1OC (stereo not drawn)	15.7% (inactive)	–
O=C(Nc1ccc(-c2cscn2)cc1)C1CCCN(Cc2ccc(CO)o2)C1 (stereo not drawn)	8.86% (inactive)	–
O=C(NCc1ccco1)/C(=C\c1cccc([N+](=O)[O-])c1)NC(=O)c1ccco1	9.51% (inactive)	–
Brc1ccc(CN2CC[C@H]3C=CCc4cccc(c43)C2)cc1	–	3.29 µM (active)
COc1ccc(/C=N/NC(=O)c2ccc3c(c2)OCCO3)c(OC)c1	27.3% (inactive)	–
CC(C)c1ccc(S(=O)(=O)N2CCN(C(=O)c3ccc(N4CCCC4)c([N+](=O)[O-])c3)CC2)cc1	-11.7% (inactive)	–
NC(=O)C1CC(=O)N(c2ccc(OCC(=O)NCc3ccccc3)cc2)C1 (stereo not drawn)	5.28% (inactive)	–
O=C(CCn1nnnc1CN1CCOCC1)N1CCC(c2ccccc2Cl)C1 (stereo not drawn)	51.7% (inactive)	–

Structure (SMILES)	activity change, negative = inhibition	Potency
CCC(c1nnnn1Cc1ccco1)N(CCc1ccccc1)Cc1cc2cccc(C)c2[nH]c1=O (stereo not drawn)	–	11.7 µM (active)
Cc1ccc(OCC(=O)Nc2ccc3oc(=O)ccc3c2)cc1C	16.6% (inactive)	–
CCc1c(C)nc(N)n2c(SCC(=O)NC3CCCCC3)nnc12	-18.9% (inactive)	–
COc1ccc2c(c1OC)C(=O)N(c1ccc(O)cc1)C2	1.26% (inactive)	–
CCOc1ccc(N/C(N)=N/c2nc(C)c(C)c(=O)[nH]2)cc1	-10.7% (inactive)	–
COc1ccc(NC(=O)C2CCC(CNS(=O)(=O)c3csc(C(N)=O)c3)CC2)cc1OC (stereo not drawn)	-9.3% (inactive)	–
Cc1cccc(NS(=O)(=O)c2cc(Cl)ccc2Cl)n1	-4.36% (inactive)	–
CC(=O)NCC(=O)N1CCC(n2nccc2NC(=O)CCCc2ccccc2)CC1	9.78% (inactive)	–
Cc1ccnc(NS(=O)(=O)c2ccc(NC(=O)c3oc4ccc(F)cc4c3C)cc2)n1	5.71% (inactive)	–
O=C(Nc1ncc([N+](=O)[O-])s1)C1COc2ccccc2O1 (stereo not drawn)	53.4% (inactive)	–
O=C(C1CC(=O)N(c2ccc(Br)cc2)C1)N1CCCC1 (stereo not drawn)	7.71% (inactive)	–
COc1ccc(COC(=O)NC(C(=O)O)c2ccccc2)cc1 (stereo not drawn)	-25.7% (inactive)	–
CCC(C)c1ccc(NC(=S)N2CCCC2)cc1 (stereo not drawn)	53.4% (inactive)	–
Cc1ccc(/C=N/NC(=O)c2cc3ccccc3cc2O)o1	–	0.586 µM (active)
N#Cc1ccc(C2=CC(=O)C[C@H](c3ccc(Cl)cc3)C2)cc1	0% (inactive)	–
COc1ccc2[nH]c(=O)c(C3c4cc(OC)c(OC)cc4CCN3C(=O)c3ccco3)cc2c1 (stereo not drawn)	–	13.1 µM (active)
CCN(CC(=O)Nc1cccc(S(N)(=O)=O)c1)Cc1nc2ccccc2c(=O)[nH]1	97.7% (inactive)	–
COc1cccc(S(=O)(=O)NCc2ccc(C(=O)NCc3ccccn3)cc2)c1	-29.8% (inactive)	–
CC(C)n1c(=O)c(C=Nc2ccc(Br)cc2)c(O)n(Cc2ccco2)c1=O	–	13.1 µM (active)
COc1cc([N+](=O)[O-])ccc1NC(=O)CN1CCCC1	22.4% (inactive)	–
CCN1C(=O)C(=O)N(CC(=O)Nc2cc(C)ccc2C)C1=O	-13.3% (inactive)	–
O=C(CC1SC(=Nc2ccccc2)N(Cc2ccccn2)C1=O)Nc1cccc(Cl)c1 (stereo not drawn)	–	6.57 µM (active)
COc1ccccc1NC(=O)N1CCCC1C(=O)NCc1cccs1 (stereo not drawn)	-11% (inactive)	–
O=C(CCCCO)c1ccc(O)c(Cl)c1	-10.3% (inactive)	–
